Reference: PubChem BioAssay (EPA / NIEHS)
Several values for one entry are separate records, joined by “and”; a condition that tells them apart may be missing. Identical values can stand only once. A structure can be active in one record and inactive in another. Activity calls are given as the source filed them. The calls were made as follows: active = hit-call score of the fitted dose curve at least 0.9, where 1 is the maximum; inactive = score below 0.9.

Legend:
Conditions in all cases: mRNA level, 48 h; actives raise or lower the signal
[1] = read-out: ABC Transporter (ABCB11), ABCB11 (gene 8647); experiment: LTEA_HepaRG_ABCB11: Life Technologies and Expression Analysis (LTEA) Assay for ABC Transporter (ABCB11) using HepaRG (AID 2283463)
Outline: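 HepaRG, 48 h exposure, 8-pt half-log CRC top 100 uM, 0.5% DMSO vehicle, duplicates. Readout: TaqMan qRT-PCR of ABCB11 mRNA, housekeeping-normalized (ACTB/GAPDH/POLR2A). Bidirectional fit vs DMSO baseline.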

[2] = read-out: ABC Transporter (ABCC2), ABCC2 (gene 1244); experiment: LTEA_HepaRG_ABCC2: Life Technologies and Expression Analysis (LTEA) Assay for ABC Transporter (ABCC2) using HepaRG (AID 2283464)
Outline: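 HepaRG, 48 h post-plating; serum-free induction medium; cpd 8-pt, 100 uM top, half-log, 0.5% DMSO, duplicate, 48 h. Readout: ABCC2 mRNA by qRT-PCR, norm. ACTB/GAPDH/POLR2A. Bidirectional fit vs DMSO baseline.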

[3] = read-out: Broad substrate specificity ATP-binding cassette transporter ABCG2 (Homo sapiens) (UniProt Q9UNQ0); experiment: LTEA_HepaRG_ABCG2: Life Technologies and Expression Analysis (LTEA) Assay for ABC Transporter (ABCG2) using HepaRG (AID 2283465)
Outline: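 HepaRG, 48 h exposure, 8-pt half-log series from 100 uM, 0.5% DMSO vehicle, duplicates. Readout: ABCG2 transcript by qRT-PCR (Fluidigm array), housekeeping-normalized; bidirectional curve fit relative to DMSO baseline.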

[4] = read-out: ATP-citrate lyase (ACLY), ACLY (gene 47); experiment: LTEA_HepaRG_ACLY: Life Technologies and Expression Analysis (LTEA) Assay for ATP-citrate lyase (ACLY) using HepaRG (AID 2283466)
Outline: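 qRT-PCR readout of ACLY transcript after 48 h chemical treatment of HepaRG cells; expression normalized to three housekeeping genes. Eight-point half-log series, highest 100 uM, 0.5% DMSO vehicle. Gain or loss fitted against DMSO baseline.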

[5] = read-out: Peroxisomal acyl-coenzyme A oxidase 1 (ACOX1) gene, ACOX1 (gene 51); experiment: LTEA_HepaRG_ACOX1: Life Technologies and Expression Analysis (LTEA) Assay for Peroxisomal acyl-coenzyme A oxidase 1 (ACOX1) gene using HepaRG (AID 2283467)
Outline: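 HepaRG, 48 h chemical exposure, 8-pt half-log series from 100 uM top, 0.5% DMSO vehicle, duplicates. Readout: ACOX1 mRNA by Fluidigm qRT-PCR, housekeeping-normalized; bidirectional fit vs DMSO baseline.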

[6] = read-out: Alkaline Phosphatase, Placental (ALPP) gene, ALPP (gene 250); experiment: LTEA_HepaRG_ALPP: Life Technologies and Expression Analysis (LTEA) Assay for Alkaline Phosphatase, Placental (ALPP) gene using HepaRG (AID 2283468);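 as to AC50: differentiated human HepaRG liver cells in serum-free induction medium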
Outline: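 HepaRG, 48 h plating then 48 h dosing, serum-free induction medium, 0.5% DMSO. 8 conc, half-log, max 100 uM, duplicates. Endpoint: ALPP transcript by qRT-PCR, housekeeping-normalized; gain or loss fitted vs DMSO.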

[7] = read-out: Bcl-2 (BAD) gene, BAD (gene 572); experiment: LTEA_HepaRG_BAD: Life Technologies and Expression Analysis (LTEA) Assay for Bcl-2 (BAD) gene using HepaRG (AID 2283469)
Outline: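 HepaRG, 48 h exposure, 8-pt half-log curve from 100 uM in 0.5% DMSO, duplicates. Readout: TaqMan qRT-PCR for BAD mRNA, housekeeping-normalised (ACTB/GAPDH/POLR2A); gain or loss fitted against DMSO baseline.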

[8] = read-out: Bcl-2 (BAX) gene, BAX (gene 581); experiment: LTEA_HepaRG_BAX: Life Technologies and Expression Analysis (LTEA) Assay for Bcl-2 (BAX) gene using HepaRG (AID 2283470)
Outline: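 Gene expression measured by Fluidigm qRT-PCR with three housekeeping genes for normalisation. HepaRG cells, plated 48 h beforehand, treated 48 h at up to 100 uM (8-point, half-log) in 0.5% DMSO. Bidirectional fitting versus DMSO.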

[9] = read-out: adenosine kinase (ADK) gene, ADK (gene 132); experiment: LTEA_HepaRG_ADK: Life Technologies and Expression Analysis (LTEA) Assay for adenosine kinase (ADK) gene using HepaRG (AID 2283471)
Outline: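 Following 48 h exposure of HepaRG cells in 0.5% DMSO (top concentration 100 uM, duplicate wells), ADK mRNA induction or suppression was measured by qRT-PCR, normalised to ACTB/GAPDH/POLR2A, and fitted bidirectionally relative to vehicle.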

[10] = read-out: Alpha-fetoprotein (AFP) gene, AFP (gene 174); experiment: LTEA_HepaRG_AFP: Life Technologies and Expression Analysis (LTEA) Assay for Alpha-fetoprotein (AFP) gene using HepaRG (AID 2283472)
Outline: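 AFP transcript measured by TaqMan qRT-PCR with three housekeeping genes for normalization, after 48 h chemical treatment of HepaRG cells (top 100 uM, half-log steps, 0.5% DMSO). Gain or loss fitted against vehicle.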

[11] = read-out: Apolipoprotein A-V (APOA5) gene, APOA5 (gene 116519); experiment: LTEA_HepaRG_APOA5: Life Technologies and Expression Analysis (LTEA) Assay for Apolipoprotein A-V (APOA5) gene using HepaRG (AID 2283474)
Outline: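 Readout is APOA5 transcript level by qRT-PCR on Fluidigm dynamic arrays, normalized to three housekeeping genes. HepaRG cultures received chemicals for 48 h at up to 100 uM (half-log steps, 0.5% DMSO), with gain or loss scored relative to DMSO.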

[12] = read-out: Apoptosis regulator Bcl-2 (Homo sapiens) (UniProt P10415); experiment: LTEA_HepaRG_BCL2: Life Technologies and Expression Analysis (LTEA) Assay for Bcl-2 gene using HepaRG (AID 2283475)
Outline: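 qRT-PCR of BCL2 transcript, normalized to three housekeeping genes (ACTB, GAPDH, POLR2A), after 48 h chemical exposure of HepaRG cells; concentrations top 100 uM with half-log dilutions, 0.5% DMSO vehicle, duplicates; changes up or down fitted relative to vehicle.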

[13] = read-out: Bcl-2 (BID) gene, BID (gene 637); experiment: LTEA_HepaRG_BID: Life Technologies and Expression Analysis (LTEA) Assay for Bcl-2 (BID) gene using HepaRG (AID 2283476)
Outline: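 Duplicate 48 h treatments of HepaRG cells in serum-free induction medium spanned 100 uM downward in half-log steps, 0.5% DMSO. Transcript change quantified by qRT-PCR against three housekeeping genes, fitted up or down versus DMSO.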

Caspase-3 (Homo sapiens) = Caspase-3 (Homo sapiens) (UniProt P42574); experiment: LTEA_HepaRG_CASP3: Life Technologies and Expression Analysis (LTEA) Assay for cysteine-aspartic acid protease (CASP3) using HepaRG (AID 2283477)
Caspase-3 (Homo sapiens), sequence (P42574 whole entry, looked up): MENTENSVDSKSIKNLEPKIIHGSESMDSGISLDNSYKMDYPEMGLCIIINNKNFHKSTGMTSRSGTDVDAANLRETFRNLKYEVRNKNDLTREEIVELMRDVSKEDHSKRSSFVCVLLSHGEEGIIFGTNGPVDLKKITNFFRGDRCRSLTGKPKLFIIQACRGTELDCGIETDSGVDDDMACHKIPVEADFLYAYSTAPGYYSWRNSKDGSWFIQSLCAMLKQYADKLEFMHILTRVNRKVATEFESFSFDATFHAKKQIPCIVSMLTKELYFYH
Outline: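 Read-out is CASP3 mRNA level by TaqMan qRT-PCR in human HepaRG cells after 48 h chemical exposure. Eight half-log concentrations topping at 100 uM were tested in 0.5% DMSO; gain or loss was fitted relative to DMSO.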

[14] = read-out: Cytochrome P450 (CYP24A1), CYP24A1 (gene 1591); experiment: LTEA_HepaRG_CYP24A1: Life Technologies and Expression Analysis (LTEA) Assay for Cytochrome P450 (CYP24A1) using HepaRG (AID 2283478)
Outline: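 HepaRG, 48 h chemical exposure, 8-pt half-log CRC from 100 uM, 0.5% DMSO vehicle, duplicates. Endpoint: CYP24A1 mRNA by Fluidigm TaqMan qRT-PCR, normalized ACTB/GAPDH/POLR2A; gain/loss fit vs DMSO.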

[15] = read-out: Cytochrome P450 (CYP1A2), CYP1A2 (gene 1544); experiment: LTEA_HepaRG_CYP1A2: Life Technologies and Expression Analysis (LTEA) Assay for Cytochrome P450 (CYP1A2) using HepaRG (AID 2283479)
Outline: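 CYP1A2 transcript induction or loss, quantified by Fluidigm qRT-PCR against three housekeeping genes, was fitted bidirectionally against 0.5% DMSO controls. Human HepaRG cells received eight half-log concentrations from 100 uM over 48 h.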

[16] = read-out: cysteine-aspartic acid protease (CASP8), CASP8 (gene 841); experiment: LTEA_HepaRG_CASP8: Life Technologies and Expression Analysis (LTEA) Assay for cysteine-aspartic acid protease (CASP8) using HepaRG (AID 2283480)
Outline: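 qRT-PCR readout of CASP8 mRNA, normalized to three housekeeping genes, after 48 h chemical exposure of HepaRG cells; 8-point half-log series, top 100 uM, 0.5% DMSO vehicle. Bidirectional curve fitting against DMSO baseline.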

[17] = read-out: Cytochrome P450 (CYP2B6), CYP2B6 (gene 1555); experiment: LTEA_HepaRG_CYP2B6: Life Technologies and Expression Analysis (LTEA) Assay for Cytochrome P450 (CYP2B6) using HepaRG (AID 2283481)
Outline: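 HepaRG cells plated 48 h, switched to serum-free induction medium, then dosed 48 h (8 points, half-log from 100 uM, 0.5% DMSO). RNA isolated; CYP2B6 expression measured by qRT-PCR; gain or loss fitted relative to DMSO.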

[18] = read-out: Cytochrome P450 2C19 (Homo sapiens) (UniProt P33261); experiment: LTEA_HepaRG_CYP2C19: Life Technologies and Expression Analysis (LTEA) Assay for CYP2C19 using HepaRG (AID 2283482)
Outline: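 Transcript levels of CYP2C19 were quantified by qRT-PCR after HepaRG cells were treated for 48 hours with test chemicals up to 100 uM (eight half-log concentrations, 0.5% DMSO vehicle). Gain or loss of signal was fitted relative to DMSO.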

BCL2L11 (gene 10018) = experiment: LTEA_HepaRG_BCL2L11: Life Technologies and Expression Analysis (LTEA) Assay for Bcl-2 (BCL2L11) gene using HepaRG (AID 2283473)
Outline: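 Read-out is BCL2L11 transcript level by qRT-PCR, normalized to three housekeeping genes and fitted bidirectionally against 0.5% DMSO vehicle. HepaRG cells received chemicals for 48 h in serum-free induction medium, 100 uM down in half-log dilutions.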

Measured: AC50

Broad substrate specificity ATP-binding cassette transporter ABCG2 (Homo sapiens), sequence (Q9UNQ0 whole entry, looked up): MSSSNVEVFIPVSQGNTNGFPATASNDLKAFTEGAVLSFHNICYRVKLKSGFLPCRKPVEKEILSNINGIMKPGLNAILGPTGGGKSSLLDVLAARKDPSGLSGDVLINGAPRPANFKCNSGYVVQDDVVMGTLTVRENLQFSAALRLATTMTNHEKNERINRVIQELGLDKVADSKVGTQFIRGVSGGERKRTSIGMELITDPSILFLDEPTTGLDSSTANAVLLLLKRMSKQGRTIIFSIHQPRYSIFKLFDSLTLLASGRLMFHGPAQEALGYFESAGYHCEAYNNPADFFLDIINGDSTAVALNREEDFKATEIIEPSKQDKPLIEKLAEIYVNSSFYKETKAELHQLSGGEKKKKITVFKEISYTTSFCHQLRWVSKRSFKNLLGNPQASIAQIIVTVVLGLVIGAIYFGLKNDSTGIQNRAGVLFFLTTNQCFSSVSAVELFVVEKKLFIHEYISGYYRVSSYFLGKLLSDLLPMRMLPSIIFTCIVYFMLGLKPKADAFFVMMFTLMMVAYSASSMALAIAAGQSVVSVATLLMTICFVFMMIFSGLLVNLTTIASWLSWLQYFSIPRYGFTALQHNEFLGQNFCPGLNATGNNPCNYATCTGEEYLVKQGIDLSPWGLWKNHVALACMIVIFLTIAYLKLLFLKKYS
Apoptosis regulator Bcl-2 (Homo sapiens), sequence (P10415 whole entry, looked up): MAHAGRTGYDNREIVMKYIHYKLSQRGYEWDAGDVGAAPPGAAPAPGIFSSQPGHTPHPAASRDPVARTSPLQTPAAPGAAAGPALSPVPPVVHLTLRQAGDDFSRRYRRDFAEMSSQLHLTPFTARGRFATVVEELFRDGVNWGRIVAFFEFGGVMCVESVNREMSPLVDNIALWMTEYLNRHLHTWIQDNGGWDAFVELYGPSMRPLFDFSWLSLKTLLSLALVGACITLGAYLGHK
Cytochrome P450 2C19 (Homo sapiens), sequence (P33261 whole entry, looked up): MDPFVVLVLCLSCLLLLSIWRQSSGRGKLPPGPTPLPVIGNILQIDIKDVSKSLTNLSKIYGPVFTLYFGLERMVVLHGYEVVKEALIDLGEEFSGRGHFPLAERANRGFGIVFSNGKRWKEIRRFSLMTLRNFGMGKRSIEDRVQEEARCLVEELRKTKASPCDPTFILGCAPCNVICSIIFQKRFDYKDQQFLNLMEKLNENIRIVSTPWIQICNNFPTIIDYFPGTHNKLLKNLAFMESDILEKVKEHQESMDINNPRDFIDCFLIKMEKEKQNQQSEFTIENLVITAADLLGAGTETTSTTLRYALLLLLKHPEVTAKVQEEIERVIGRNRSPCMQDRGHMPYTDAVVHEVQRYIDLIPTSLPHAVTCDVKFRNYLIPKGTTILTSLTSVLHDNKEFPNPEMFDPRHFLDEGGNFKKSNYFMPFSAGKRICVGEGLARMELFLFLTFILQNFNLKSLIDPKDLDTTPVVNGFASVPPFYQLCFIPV

COP(=S)(OC)Oc1nc(Cl)c(Cl)cc1Cl
active: [1] 86.7 µM | [15] 66.5 µM
not listed: BCL2L11 (gene 10018)
inactive: all other assays above

COc1cnc(OC)n2nc(NS(=O)(=O)c3c(OCC(F)F)cccc3C(F)(F)F)nc12
active: [10] 50 µM | [17] 6.02 µM | [18] 10.8 µM
not listed: [11] | [16] | BCL2L11 (gene 10018)
inactive: all other assays above

CCCN(CCC)c1c([N+](=O)[O-])cc(S(N)(=O)=O)cc1[N+](=O)[O-]
inactive: [1] | [3] | [4] | [5] | [6] | [7] | [8] | [9] | [10] | BCL2L11 (gene 10018) | [12] | [13] | Caspase-3 (Homo sapiens) | [14] | [15]
active: [1] 82 µM | [2] 92.1 µM and 82.3 µM and 84.7 µM | [3] 15.8 µM | [4] 94.3 µM | [5] 77.5 µM | [7] 74.1 µM | [9] 80.6 µM | [10] 15.8 µM | BCL2L11 (gene 10018) 95.3 µM and 84.3 µM | Caspase-3 (Homo sapiens) 79.2 µM | [15] 87.5 µM | [17] 11.1 µM and 11.9 µM and 10.7 µM | [18] 8.44 µM and 84.8 µM and 8.78 µM

COC(=O)C=C(C)OP(=O)(OC)OC
active: [1] 21.4 µM
not listed: [4] | [11] | [16]
inactive: all other assays above

C=CCC1=C(C)C(OC(=O)C2C(C=C(C)C)C2(C)C)CC1=O (configuration not stated)
active: [1] 64.8 µM and 79.9 µM and 19 µM | [3] 50 µM and 79.2 µM | [5] 90.9 µM | [6] 92.4 µM and 71.1 µM | [10] 90.3 µM and 79.8 µM and 66.3 µM | [17] 12.1 µM and 90.6 µM and 11.7 µM | [18] 91.5 µM
inactive: [2] | [5] | [6] | [7] | [8] | [9] | [12] | [13] | Caspase-3 (Homo sapiens) | [14] | [15] | [18]

CCCCOC(=O)c1ccccc1C(=O)OCCCC
not listed: [4] | [11] | [16]
inactive: all other assays above
